Assay outcomes deposited in PubChem by National Center for Advancing Translational Sciences (NCATS).
The list is not random: actives were taken first. Their share in the collection is about 6.1%.
HepG2 tox: counter-screen for TGF-b inhibitors: cytotoxicity in HepG2 cells; Potency, µM (highest dose often 46.1 µM), for inactives: at the top dose activity change, negative = cytotoxicity, actives largely listed as cytotoxic; HepG2 CAGA-GFP viability, ATP luminescence, 18 h; 0.76% of 410,000 active
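CellTiter-Glo luminescence gave cytotoxicity after 18 hours at 37 degrees C. The cells were HepG2 CAGA-GFP in 1% FBS DMEM, stimulated with 500 pg/mL TGF-beta after compound addition. %Activity was normalised to no-cell wells (complete cell-killing) and DMSO (no toxicity), and curves were fitted and classified.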
TGFb SMAD3 inh: TGF-b pathway inhibition | AID 588855 | Potency, µM (series often up to 46.1 µM), inactives show at the top dose activity, negative = inhibition, most hits filed as inhibitors | HepG2 CAGA-GFP TGF-b/SMAD3 reporter, GFP fluorescence, 18 h; TGF-beta stimulated, 500 pg/mL final | 1.2% of 410,000 active; note: % is set by controls: 0 for no effect and ±100 for the full control effect; nearly all actives have a fitted effect of over 65% in size
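Cell-based qHTS in HEPG2 carrying a CAGA-GFP Smad reporter; compounds added before 500 pg/mL final TGF-beta, 18 h incubation at 37 degrees C, GFP fluorescence quantified per cell by imaging cytometry.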
VP16 counter: inhibits Gal4-VP16 luciferase reporter, ROR gamma counter-screen. 3.5% of 310,000 active. Potency, µM (series often up to 53.6 µM), without a hit: at the highest dose activity, negative = inhibition, usual class: inhibitors. Drosophila S2 Gal4-VP16 UAS-luciferase, luminescence, 20 h. AID 2546;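 note: Gal4-VP16 expression switched on by copper sulfate through the metallothionein promoter; % is set by controls: 0 for no effect and ±100 for the full control effect; nearly all actives have a fitted effect of over 50% in size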
RORgamma inh: ROR gamma (mouse) transcription inhibition. AID 2551. P51450. Drosophila S2 Gal4-RORgamma UAS-luciferase reporter, 20 h. Potency, µM (highest dose often 53.6 µM), for inactives: at the top dose activity change, negative = inhibition, most hits filed as inhibitors. 5.4% of 310,000 active; note: % is set by controls: 0 for no effect and ±100 for the full control effect; nearly all actives have a fitted effect of over 60% in size
Target sequence (P51450 whole entry, looked up, the tested form may be a part): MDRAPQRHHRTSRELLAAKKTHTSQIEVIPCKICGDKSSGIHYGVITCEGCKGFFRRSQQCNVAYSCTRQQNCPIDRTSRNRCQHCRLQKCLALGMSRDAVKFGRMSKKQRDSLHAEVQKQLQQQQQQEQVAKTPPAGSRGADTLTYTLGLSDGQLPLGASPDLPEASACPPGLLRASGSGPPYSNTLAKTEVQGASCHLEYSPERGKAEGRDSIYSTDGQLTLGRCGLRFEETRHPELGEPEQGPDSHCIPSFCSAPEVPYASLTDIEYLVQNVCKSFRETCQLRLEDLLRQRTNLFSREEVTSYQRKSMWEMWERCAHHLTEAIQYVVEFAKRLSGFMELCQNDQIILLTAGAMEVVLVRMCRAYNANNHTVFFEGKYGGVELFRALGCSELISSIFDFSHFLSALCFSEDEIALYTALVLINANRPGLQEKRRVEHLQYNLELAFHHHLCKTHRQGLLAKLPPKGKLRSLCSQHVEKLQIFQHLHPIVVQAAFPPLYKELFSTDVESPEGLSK
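Drosophila Schneider cells stably carrying a metallothionein-driven Gal4 DBD–ROR gamma fusion and a UAS-Photinus luciferase reporter were exposed to compound for 1 hr, then induced with copper sulfate (700 uM final) for 20 hr at ambient temperature before luminescence reading.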
S2 tox: reduces viability in counter-screen for ATXN expression inhibitors; 0.49% of 400,000 active; AID 651635; S2 cells (HEK-293 line with an ATXN2-luciferase reporter) viability, CellTiter-Fluor protease fluorescence, 24 h; Potency, µM (doses to about 56.7 µM), usual class: cytotoxic; note: nearly all actives have a fitted effect of over 40% in size
ATXN2 expr inh: inhibitors of ATXN2 expression | HEK-293 ATXN2-luciferase reporter, luminescence, 24 h | Potency, µM (top dose mostly 57 µM), without a hit: top-dose activity change, negative = inhibition, hits mostly inhibitors | 0.72% of 360,000 active; note: % is set by controls: 0 for no effect and ±100 for the full control effect; nearly all actives have a fitted effect of over 55% in size
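qHTS (up to 57 uM final) was run with 24 h compound exposure of reporter cells at 37 °C. Each well was multiplexed: SteadyGlo luminescence measured ATXN2-luciferase expression after a fluorogenic Gly-Phe-AFC viability readout (25 uM final).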
Active calls of the source: *; i = inactive; ? = inconclusive; . = no result given; ! = a repeat was not active; [ ] = dose if it differs, or a comment. Calls come from the whole dose curve; as a rule, active = well fitted curve in the direction sought with a large enough effect; inconclusive = small, poorly fitted or top-dose-only effect, or another doubt; inactive = no such curve, though single readings can be large; an effect the other way counts as inactive or inconclusive. Potency is the fitted concentration of half-maximal effect.

SMILES	HepG2 tox	TGFb SMAD3 inh	VP16 counter	RORgamma inh	S2 tox	ATXN2 expr inh
CCCCN(CCN(CCCC)C(=O)N1CCOCC1)C(=O)N1CCOCC1	.	.	.	.	i	-14.5%
CC1CC=C(c2ccccc2)C(=S)N1 (centres undefined)	-10.0%	5.5%	3.16µM*	1µM*	i	1.1%
COc1ccc(NC(=O)c2ccccc2OCC(=O)Nc2ccc(Br)cc2)cc1	2.4%	-8.2%	.	.	.	.
O=C(NC(=S)Nc1ccccn1)c1cccc([N+](=O)[O-])c1	4.3%	-0.4%	?	3.55µM*	i	24.8%
Cc1cccnc1CCNC(=O)c1ccc(OC2CCN(Cc3ccccn3)CC2)cc1	-7.5%	-15.4%	?	14.1µM*	i	?
Cc1ccc(C)c(NC(=S)NC(C)C(c2cccs2)N2CCOCC2)c1 (centres undefined)	-25.6%	-24.0%	11.2µM*	5.01µM*	?	-19.3%
C[C@@H]1CN(Cc2ccc3c(c2)CN(Cc2cccn2-c2ccccn2)CCO3)C[C@H](C)O1	.	.	.	.	i	.
CCOC(=O)N1N=C(C)CC1(O)c1ccccc1 (centres undefined)	19.5%	-1.6%	3.0%	15.8%	i	-2.4%
S=C(NCc1ccco1)Nc1ccccc1	3.7%	-0.1%	?	8.91µM*	i	-10.1%
COCCOC(=O)c1c(C)oc2ccc(NS(=O)(=O)c3ccc(F)cc3)cc12	-20.6%	?	-0.1%	26.0%	i	.
Cc1onc(-c2ccccc2Cl)c1C(=O)N(C)C1CCCCC1	-4.6%	?	2.51µM*	-14.3%	i	-13.2%
COC(=O)c1ccccc1NC(=O)c1cc[n+]([O-])cc1	-9.3%	-3.5%	-0.3%	-14.9%	i	.
S=c1[nH]nc(-c2ccccc2)n1/N=C/c1ccc(-c2ccccc2Cl)o1	-45.6%	?	?	4.47µM*	?	1.7%
CCNc1ncc2nc(C)c(=O)n(CCOC)c2n1	.	.	1.0%	-6.9%	.	.
Cc1cc(NC(=O)CN2CCOCC2)n(-c2nc3ccccc3s2)n1	-15.1%	?	0.6%	3.55µM*	?	-8.6%
Cc1c(O)c(CN2CCCC2)cc2c1oc(=O)c1ccccc12	-20.7%	11.2%	-0.4%	-13.3%	i	-16.5%
Cc1ccc2c(CC(=O)N3CCN(c4cccc(Cl)c4)CC3)coc2c1C	-20.5%	?	.	.	i	-13.9%
O=C(Cc1ccccc1)N(Cc1cccnc1)c1nc2c(F)cccc2s1	-35.0%	1.58µM*	.	.	.	.
CCn1c(-c2ccccc2SC)n[nH]c1=S	0.0%	-5.2%	-11.0%	14.1µM*	i	-5.2%
CCCS(=O)(=O)Nc1cc(-c2cn3ccc(C)cc3n2)ccc1C	-32.9%	.	.	.	.	.
O=C(CCN1CCCCC1)NNC(=S)NC(=O)c1ccc(Br)cc1	-4.3%	13.7%	8.91µM*	2µM*	i	-26.5%
CCC(=O)NC(=S)Nc1ccccc1OC	8.1%	18.2%	?	?	i	15.8%
C(=NN=Cc1c[nH]c2ccccc12)c1c[nH]c2ccccc12	-24.4%	?	.	.	i	.
COc1cc(C(=O)NCCC(=O)N2CCCCC2)cc(OC)c1OC	-0.2%	3.5%	0.0%	12.4%	i	13.7%
Cc1nn2c(=O)cc(COC(=O)c3ccccc3NC(=O)c3cccs3)nc2s1	-6.0%	-6.0%	.	.	.	.
SMILES	HepG2 tox	TGFb SMAD3 inh	VP16 counter	RORgamma inh	S2 tox	ATXN2 expr inh
O=Nc1c(O)n(Cc2c(Cl)cccc2Cl)c2ccccc12	-61.5%	?	-21.6%	10.1%	i	0.8%
CCN1CCN(c2cc(C)c3cc(NC(=S)N4CCOCC4)ccc3n2)CC1	4.9%	-1.4%	-12.7%	7.3%	i	.
Cc1cccc(NC(=O)Cn2cc(S(=O)(=O)c3ccc(F)cc3)c(=O)c3cc4c(cc32)OCO4)c1	-7.3%	3.7%	.	.	i	1.1%
COc1ccc(-n2c(=S)[nH]c3cc(C(=O)N4CCN(c5ccccc5)CC4)ccc3c2=O)c(OC)c1	-3.3%	-1.8%	12.6µM*	?	i	-15.0%
Cc1ccc(O)c(C(=O)CC(=O)c2ccc(Cl)cc2)c1	-15.9%	?	5.01µM*	3.55µM*	?	-28.2%
CC(=O)NS(=O)(=O)c1ccc(NC(=S)NC(=O)CC(C)C)cc1	-15.8%	-7.2%	-6.1%	-6.5%	i	-14.5%
CCCCN(C)CCCNC(=O)C1CCN(S(=O)(=O)CCC)CC1	-2.1%	6.9%	.	.	i	6.5%
CCOc1ccccc1NC(=O)CN1C(=O)COc2ccc(S(=O)(=O)NC3CCCC3)cc21	-18.5%	-14.4%	.	.	?	-7.1%
O=S(=O)(Nc1ccc(-n2cccc2)cc1)c1ccc(Cl)cc1Cl	-97.1%	?	14.1µM*	20µM*	?	-30.6%
CN(C)c1ccc2cc(C(=O)N[C@@H](CCCN=C(N)CCl)C(=O)NCc3ccccc3)ccc2c1	.	.	.	.	.	30.6µM*
Cc1cc(=O)oc2cc(Oc3ncccc3[N+](=O)[O-])ccc12	0.8%	9.1%	5.8%	9.3%	i	-14.5%
Oc1c(Br)cc(Br)cc1C=NCc1ccc(F)cc1	-14.8%	-16.8%	?	10µM*	i	-33.5%
O=C(NCCc1ccccc1)c1cc(Sc2ccc(F)cc2F)nc2ccccc12	-24.5%	-3.9%	.	.	.	.
O=C(CNS(=O)(=O)c1ccc([N+](=O)[O-])cc1)N/N=C\c1ccc(O)cc1	-38.0%	-4.6%	8.4%	-0.6%	i	.
CN1C(=O)/C(=C/c2cc(C(C)(C)C)c(O)c(C(C)(C)C)c2)NC1=S	3.6%	6.1%	?	7.08µM*	i	-2.9%
Cc1cccc(C)c1Nc1sc(C(=O)c2ccccc2)c(N)c1C(=O)Nc1ccc(F)cc1	-56.9%	11.2µM*	.	.	.	?
CCCCNc1nc(C)nc2c1nc(-c1ccccc1)n2CCN1CCCC1	.	.	-2.7%	-40.5%	.	.
O=C(Nc1ccc2c(c1)OCCO2)C(=O)c1c[nH]c2ccccc12	-10.8%	-14.1%	3.16µM*	2.51µM*	?	-41.3%
COc1ccc(CCCO[C@@H](Cn2ccnc2)c2ccc(OC)cc2)cc1	.	.	31.6µM*	8.91µM*	.	.
COc1cc(OC)c(OC)cc1CN1CCC(n2cc(C(=O)N3CCCCC3)nn2)CC1	.	.	.	.	i	.
